# From PubChem BioAssay
# Sampled rows, rich in hits. Any-hit rate of the full collection: about 19%.
# IL-1B inflam inh = qHTS for Inhibitors of Inflammasome Signaling: IL-1-beta AlphaLISA Primary Screen; THP-1 LPS/ATP IL-1B secretion, AlphaLISA, 16 h; hits give low values; activity change, % at 57.5 µM; 360,000 compounds, 4.7% hits; AID 743279, 2014; in the data active = activity change below about -50%; inconclusive = mostly about -30% to -49%; note: % is set by controls: 0 for no effect and ±100 for the full control effect
#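 Secreted IL-1B measured by AlphaLISA bead assay after 16 h compound exposure of THP-1 cells; compounds (final up to 57.5 uM) added 1 h before LPS (250 ng/mL) and ATP (1.25 mM) stimulation; lower signal means less secretion.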
# S-ASM inh = Inhibitors of Secretory Acid Sphingomyelinase (S-ASM): qHTS | Sphingomyelin phosphodiesterase (Homo sapiens), P17405 | placental ASM, HMU-PC fluorogenic substrate, 60 min | 340,000 compounds, 0.006% hits | Potency, µM (highest dose often 57.5 µM), without a hit: top-dose activity change, negative = inhibition, hits mostly inhibitors; note: potency is the fitted concentration of half-maximal effect
# Target sequence (P17405 47-631 limits assumed): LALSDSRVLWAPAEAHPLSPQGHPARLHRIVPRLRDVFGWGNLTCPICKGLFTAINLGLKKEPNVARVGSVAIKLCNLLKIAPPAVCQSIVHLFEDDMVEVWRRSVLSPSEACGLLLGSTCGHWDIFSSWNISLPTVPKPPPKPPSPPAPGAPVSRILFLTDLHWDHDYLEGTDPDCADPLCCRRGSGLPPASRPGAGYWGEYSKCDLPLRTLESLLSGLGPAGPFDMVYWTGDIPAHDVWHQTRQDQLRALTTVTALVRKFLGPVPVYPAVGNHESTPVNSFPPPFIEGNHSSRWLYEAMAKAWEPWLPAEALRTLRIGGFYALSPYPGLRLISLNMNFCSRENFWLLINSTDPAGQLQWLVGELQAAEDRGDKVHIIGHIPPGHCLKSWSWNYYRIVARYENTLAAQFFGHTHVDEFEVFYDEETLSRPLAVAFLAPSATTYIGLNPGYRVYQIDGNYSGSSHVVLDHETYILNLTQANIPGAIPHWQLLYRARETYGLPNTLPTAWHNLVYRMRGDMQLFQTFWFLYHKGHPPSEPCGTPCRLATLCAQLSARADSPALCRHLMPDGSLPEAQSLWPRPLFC
#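 HMU-PC0 cleavage (9 uM final) by human placental ASM, 60 min at 37 °C following 10 min compound exposure at RT; stopped at pH 10, fluorescence Ex 386/Em 447 nm.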
# TGFb inhibitor = qHTS for Inhibitors of TGF-b; Potency, µM (highest dose often 46.1 µM), for inactives: top-dose activity, negative = inhibition, usual class: inhibitors; 410,000 compounds, 1.2% hits; HepG2 CAGA-GFP TGF-b/SMAD3 reporter, GFP fluorescence, 18 h; TGF-beta stimulated, 500 pg/mL final; note: potency is the fitted concentration of half-maximal effect; % is set by controls: 0 for no effect and ±100 for the full control effect; nearly all actives have a fitted effect of over 65% in size
#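 First, reporter cells (HEPG2 CAGA-GFP) rested 2 h at 37 degrees C. Next, compounds were pinned in and TGF-beta added to 500 pg/mL final. After 18 h, GFP was imaged per cell and summed per well.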
# TDP1 cell noCPT = qHTS for Inhibitors of human tyrosyl-DNA phosphodiesterase 1 (TDP1): qHTS in cells in absence of CPT. DT40 Tdp1-/- hTDP1 cells, no CPT, ATP luminescence, 48 h. 420,000 compounds, 15% hits. Potency, µM (top dose mostly 46.2 µM), inactives show at the highest dose activity change, negative = growth inhibition, usual class: inhibitors. AID 686978, 2013; note: potency is the fitted concentration of half-maximal effect; % is set by controls: 0 for no effect and ±100 for the full control effect; nearly all actives have a fitted effect of over 55% in size
#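 Compound effects on proliferation are scored in DT40 Tdp1-/-;hTDP1 cells in the absence of CPT. ATP levels (CellTiter-Glo luminescence) are recorded after a ≥48 hr, 37 °C incubation.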
# TDP1 cell CPT = qHTS for Inhibitors of human tyrosyl-DNA phosphodiesterase 1 (TDP1): qHTS in cells in presence of CPT; chicken DT40 Tdp1-/-;hTDP1 cells + 20 nM CPT, ATP luminescence, 48 h; Potency, µM (doses to about 46.2 µM), for inactives: at the highest dose activity change, negative = growth inhibition, usual class: inhibitors; 420,000 compounds, 12% hits; note: potency is the fitted concentration of half-maximal effect; % is set by controls: 0 for no effect and ±100 for the full control effect; nearly all actives have a fitted effect of over 55% in size
#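 Chicken DT40 Tdp1-/- cells complemented with human TDP1, 400 cells/well, exposed to compounds plus 20 nM camptothecin for at least 48 h at 37 C; viability read as ATP content by CellTiter-Glo luminescence.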
# HepG2 viability = qHTS for Inhibitors of TGF-b: Cytotox Counterscreen; Potency, µM (highest dose often 46.1 µM), for inactives: at the top dose activity change, negative = cytotoxicity, usual class: cytotoxic; HepG2 CAGA-GFP viability, ATP luminescence, 18 h; AID 588856, 2011; 410,000 compounds, 0.76% hits; note: potency is the fitted concentration of half-maximal effect
#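 HepG2 CAGA-GFP cells (1000/well, DMEM with 1% FBS) received compound, then TGF-beta at 500 pg/mL final, and were incubated 18 hours at 37 degrees C. Viability was read by CellTiter-Glo luminescence. Media-only wells were set as complete cell-killing and DMSO as no toxicity.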
# The depositor's hits bear a star; i = inactive; ? = inconclusive; / = not tested or not shown. Unless noted, calls come from the whole dose curve; as a rule, active = well fitted curve in the direction sought with a large enough effect; inconclusive = small, poorly fitted or top-dose-only effect, or another doubt; inactive = no such curve, though single readings can be large; an effect the other way counts as inactive or inconclusive.
SMILES,IL-1B inflam inh,S-ASM inh,TGFb inhibitor,TDP1 cell noCPT,TDP1 cell CPT,HepG2 viability
Cc1ccc2c(c1)-c1c(cnn1CC(=O)N1CCN(c3cccc(C(F)(F)F)c3)CC1)CO2,/,/,3%,?,?,-4%
COC(=O)C1CCN(S(=O)(=O)c2cc3c4c(c2)C(C)C(=O)N4CCC3)CC1 (stereo not given),/,/,8%,-16%,-12%,3%
Cc1ccc(S(=O)(=O)N2CCC(C(=O)OCC(=O)N(CC(C)C)C3CCS(=O)(=O)C3)CC2)cc1C (stereo not given),i,1%,6%,2%,3%,-21%
Cc1cc(C)n(-c2nc(NCCCN(C)C)c3c4c(sc3n2)COC(C)(C)C4)n1,-62*,0%,-5%,?,0%,-14%
COc1cccc(N(C(=O)c2ccco2)c2nc(-c3sc(NC(=O)c4ccco4)nc3C)cs2)c1,3,-16%,?,15µM*,15µM*,-25%
CCN(CC)CCNC(=O)c1ccc(NC(=O)c2ccc(S(=O)(=O)N3CCCCCC3)cc2)cc1,-8,-1%,?,?,?,-40%
COc1ccc(NC(=O)CC2C(=O)N(c3ccccc3)C(=O)N2CCc2sccc2C)cc1 (stereo not given),/,/,-1%,16µM*,?,-23%
CCOC(=O)c1c(C)[nH]c(C)c1C(=O)COC(=O)COc1ccc(Cl)c(C)c1,22,-8%,12%,5%,1%,1%
CN(C)CCCn1c2c(c(SCC(=O)Nc3ccc4c(c3)OCO4)nc1=O)CCC2,-11,-4%,14%,-22%,2%,-5%
COC(=O)[C@@]12CCCCN1[C@H](c1ccc(-c3ccccc3)cc1)[C@@H]1C(=O)N(C)C(=O)[C@@H]12,0,-15%,-5%,?,21µM*,-28%
COC(=O)CCC(=O)N1CCCC(N2CCN(c3ccc(OC)cc3)CC2)C1 (stereo not given),22,-3%,11%,16%,4%,-72%
COc1ccc(Cl)cc1NC(=O)CN(C)C(=O)c1sc2ccccc2c1Cl,-6,-11%,-18%,?,16µM*,-10%
CN(C)CCNC(=O)c1ccccc1-c1cc2ccccc2c(=O)o1,-3,2%,1%,6%,5%,-5%
COc1ccc(-c2c(C#N)c(SCC(=O)Nc3ccccc3C)nc(C)c2C(=O)Nc2ccc(Cl)cc2)cc1,/,/,?,-14%,3%,-4%
O=C(CCCOc1ccc(Cl)cc1)NC1CCCCC1,8,4%,-8%,-9%,-9%,1%
COc1cc2c(cc1OC)C(c1ccccc1)N(C(=O)CCl)CC2 (stereo not given),-96*,1%,-20%,2.9µM*,3.3µM*,0%
CCOC(=O)c1c(CNCCN(CC)CC)n(C)c2cc(Br)c(OC)cc12,?,-3%,91%,?,?,1%
O=C(Nc1ccc(Cl)cc1)c1ccc(CN2CCc3ccccc3C2)cc1,-10,-1%,?,-11%,?,-23%
O=C(C[n+]1cc(-c2ccc(F)cc2)n2c1CCC2)c1cccs1,0,8%,0%,-23%,-5%,-31%
COC(=O)C(CCC(=O)CN1C(=O)c2ccccc2C1=O)N1C(=O)c2ccccc2C1=O (stereo not given),6,/,0%,5%,-7%,3%
COc1ccc2c(c1)OC/C(=C\c1ccc(OC)c(O)c1)C2=O,/,/,/,1µM*,1.5µM*,/
O=C(NCCN1CCOCC1)C(=O)NCC1OCCCN1S(=O)(=O)c1ccc(F)cc1 (stereo not given),0,-1%,-8%,0%,2%,4%
CCN(CC)C(=O)Cn1c(=O)n(Cc2ccc(C(=O)NCCc3ccc(OC)c(OC)c3)cc2)c(=O)c2ccccc21,/,/,-7%,?,?,2%
CCNc1nc(NCC)n2c(SCC(=O)Nc3cc(OC)ccc3OC)nnc2n1,-7,4%,8%,-18%,?,-20%
Cc1oc2ccc(O)cc2c1C(=O)c1ccc([N+](=O)[O-])cc1,?,-3%,-8%,13µM*,21µM*,0%
SMILES,IL-1B inflam inh,S-ASM inh,TGFb inhibitor,TDP1 cell noCPT,TDP1 cell CPT,HepG2 viability
COc1cc(/C=C(/C#N)c2nc(-c3cc4ccccc4oc3=O)cs2)ccc1O,/,/,28%,2.9µM*,-2%,-20%
COc1cc(/C=C2\SC(N)=NC2=O)ccc1OCC(=O)Nc1ccccc1C,9,23%,2%,9.2µM*,?,-46%
COc1ccc(N2C(=O)CSC23C(=O)N(Cc2ccc(C)cc2)c2ccccc23)cc1Cl (stereo not given),/,/,-3%,/,/,-20%
O=C(NC1CCCCC1)C(c1ccncc1)n1c(=O)c(-c2cc3ccccc3[nH]2)nc2ccccc21 (stereo not given),?,/,/,?,18µM*,/
CCOC(=O)C1=CCN(S(=O)(=O)c2ccc(C)cc2)C1c1cccc(C)c1 (stereo not given),31,/,-18%,18µM*,?,-4%
Cn1c(/C=C/c2cccc(Br)c2)nc2ccccc2c1=O,4,-7%,-25%,?,29µM*,0%
COc1ccccc1NC(=O)CSC1=Nc2ccccc2C2=NC(CCC(=O)NCCc3ccccc3)C(=O)N12 (stereo not given),/,/,15%,23µM*,?,-5%
Cc1ccccc1CN1CCN(CC(=O)NCCCN2CCN(c3ccc(F)cc3)CC2)C1=O,?,5%,-14%,13µM*,16µM*,-9%
CCOC(=O)C1(CCCc2ccccc2)CCN(CCCn2cccn2)CC1,23,0%,?,?,-28%,-25%
CCN(CC)c1ccc(C(=O)OCC(=O)Nc2ccccc2-c2ccccc2)cc1,21,3%,-5%,18µM*,?,-35%
C#CCNC(=O)C[C@@H]1C[C@@]2(C(=O)OC)CCCCC=C2N(CCc2ccc(OC)c(OC)c2)C1=O,18,/,/,?,?,/
Cc1oc(-c2ccc(Cl)cc2)nc1CN1CCCC(C(=O)NCCCN2CCOCC2)C1 (stereo not given),-4,0%,?,23µM*,-78%,-20%
COc1ccc(N/C(N)=N/c2nc(C)cc(=O)[nH]2)cc1,21,2%,8%,-3%,-10%,3%
O=C(COc1ccc(Cl)cc1Cl)Nc1cccc(-c2ccc(N3CCOCC3)nn2)c1,-15,2%,1%,?,18µM*,0%
